The other results are listed elsewhere or left out. Records with an inconclusive call do not appear. Active and inactive are the calls of the source. The call rests on the fitted dose curve; in most records, active means well fitted inhibition curve with a large enough effect; inconclusive means small, poorly fitted or top-dose-only effect; inactive means no such curve, though single readings can be large or run the other way.
biological target: Histone-lysine N-methyltransferase 2A (Homo sapiens) (UniProt Q03164); experiment: qHTS Fluorescence Polarization (FP) Assay for Inhibitors of MLL CXXC domain - DNA interaction: Fluorescein FP; conditions: MLL CXXC-DNA binding; further: nearly all actives have a fitted effect of over 80% in size
From the text: The MLL (Mixed Lineage Luekemia) gene is involved in chromosomal translocation that results in either acute lymphoid leukemia (ALL) or acute myeloid leukemia (AML). Chromasomal translocation of MLL gene is responsible for the fusion of N-terminal MLL to more than 60 different partner genes in frame. Many of the MLL partner genes contain transcription activation domains or function as transcriptional activators. Despite the heterogeneity of fusion partners, the N-terminus of MLL fusion proteins always consists of the N-terminal menin binding motif and the CXXC domain. The MLL-CXXC domain specifically recognizes unmethylated CpG sequences of the HOX-A gene. Disruption of the MLL-CXXC and HOX-A gene interaction leads to down regulation of HOX-A gene expression and may potentially reverse leukemogenesis. We have miniaturized and optimized an in-vitro assay to screen for inhibitors of the MLL-CXXC domain and HOX-A DNA interaction, which could have utility in MLL fusion leukemias.
This is a hit validation assay that tests this hits identified in the primary screen in this secondary screen, using flurescein FP as a read-out.
NIH Molecular Libraries Probe Production Network [MLPCN]
NIH Chemical Genomics Center [NCGC]
PI Name: John Bushweller, University of Virgina
The affinity purified MLL-CXXC domain, unlabeled HOX-A9 DNA strand, fluorescein (FLSN) labeled HOX-A9 DNA strand were kindly supplied by the laboratory of Dr. John Bushweller, University of Virginia. All reagents were stored in single use aliquots at -80C.
Assay buffer: 50 mM TRIS-HCl pH 7.5, 50 mM NaCl, 1 mM DTT. Add 0.05% BSA prior to reaction setup.
1.Dispense 1 ul of a 7 uM MLL-CXXC solution prepared in assay buffer into column 1-48.
2.Transfer 23 nl of compounds and unlabeled HOX-A9 per well.
3.Incubate for 5 minutes at ambient.
4.Dispense 1ul of a 50 nM FLSN-HOX-A9 solution prepared in assay buffer into columns 1-48
5.Centrifuge for 30 seconds at 1000 RPM.
6.Incubate for 30 minutes at ambient.
7.Read using the Envision reader fluorescent polarization protocol.
Potency means the concentration at half of the fitted maximal effect.

Histone-lysine N-methyltransferase 2A (Homo sapiens), sequence (Q03164 whole entry, looked up, the tested form may be a part): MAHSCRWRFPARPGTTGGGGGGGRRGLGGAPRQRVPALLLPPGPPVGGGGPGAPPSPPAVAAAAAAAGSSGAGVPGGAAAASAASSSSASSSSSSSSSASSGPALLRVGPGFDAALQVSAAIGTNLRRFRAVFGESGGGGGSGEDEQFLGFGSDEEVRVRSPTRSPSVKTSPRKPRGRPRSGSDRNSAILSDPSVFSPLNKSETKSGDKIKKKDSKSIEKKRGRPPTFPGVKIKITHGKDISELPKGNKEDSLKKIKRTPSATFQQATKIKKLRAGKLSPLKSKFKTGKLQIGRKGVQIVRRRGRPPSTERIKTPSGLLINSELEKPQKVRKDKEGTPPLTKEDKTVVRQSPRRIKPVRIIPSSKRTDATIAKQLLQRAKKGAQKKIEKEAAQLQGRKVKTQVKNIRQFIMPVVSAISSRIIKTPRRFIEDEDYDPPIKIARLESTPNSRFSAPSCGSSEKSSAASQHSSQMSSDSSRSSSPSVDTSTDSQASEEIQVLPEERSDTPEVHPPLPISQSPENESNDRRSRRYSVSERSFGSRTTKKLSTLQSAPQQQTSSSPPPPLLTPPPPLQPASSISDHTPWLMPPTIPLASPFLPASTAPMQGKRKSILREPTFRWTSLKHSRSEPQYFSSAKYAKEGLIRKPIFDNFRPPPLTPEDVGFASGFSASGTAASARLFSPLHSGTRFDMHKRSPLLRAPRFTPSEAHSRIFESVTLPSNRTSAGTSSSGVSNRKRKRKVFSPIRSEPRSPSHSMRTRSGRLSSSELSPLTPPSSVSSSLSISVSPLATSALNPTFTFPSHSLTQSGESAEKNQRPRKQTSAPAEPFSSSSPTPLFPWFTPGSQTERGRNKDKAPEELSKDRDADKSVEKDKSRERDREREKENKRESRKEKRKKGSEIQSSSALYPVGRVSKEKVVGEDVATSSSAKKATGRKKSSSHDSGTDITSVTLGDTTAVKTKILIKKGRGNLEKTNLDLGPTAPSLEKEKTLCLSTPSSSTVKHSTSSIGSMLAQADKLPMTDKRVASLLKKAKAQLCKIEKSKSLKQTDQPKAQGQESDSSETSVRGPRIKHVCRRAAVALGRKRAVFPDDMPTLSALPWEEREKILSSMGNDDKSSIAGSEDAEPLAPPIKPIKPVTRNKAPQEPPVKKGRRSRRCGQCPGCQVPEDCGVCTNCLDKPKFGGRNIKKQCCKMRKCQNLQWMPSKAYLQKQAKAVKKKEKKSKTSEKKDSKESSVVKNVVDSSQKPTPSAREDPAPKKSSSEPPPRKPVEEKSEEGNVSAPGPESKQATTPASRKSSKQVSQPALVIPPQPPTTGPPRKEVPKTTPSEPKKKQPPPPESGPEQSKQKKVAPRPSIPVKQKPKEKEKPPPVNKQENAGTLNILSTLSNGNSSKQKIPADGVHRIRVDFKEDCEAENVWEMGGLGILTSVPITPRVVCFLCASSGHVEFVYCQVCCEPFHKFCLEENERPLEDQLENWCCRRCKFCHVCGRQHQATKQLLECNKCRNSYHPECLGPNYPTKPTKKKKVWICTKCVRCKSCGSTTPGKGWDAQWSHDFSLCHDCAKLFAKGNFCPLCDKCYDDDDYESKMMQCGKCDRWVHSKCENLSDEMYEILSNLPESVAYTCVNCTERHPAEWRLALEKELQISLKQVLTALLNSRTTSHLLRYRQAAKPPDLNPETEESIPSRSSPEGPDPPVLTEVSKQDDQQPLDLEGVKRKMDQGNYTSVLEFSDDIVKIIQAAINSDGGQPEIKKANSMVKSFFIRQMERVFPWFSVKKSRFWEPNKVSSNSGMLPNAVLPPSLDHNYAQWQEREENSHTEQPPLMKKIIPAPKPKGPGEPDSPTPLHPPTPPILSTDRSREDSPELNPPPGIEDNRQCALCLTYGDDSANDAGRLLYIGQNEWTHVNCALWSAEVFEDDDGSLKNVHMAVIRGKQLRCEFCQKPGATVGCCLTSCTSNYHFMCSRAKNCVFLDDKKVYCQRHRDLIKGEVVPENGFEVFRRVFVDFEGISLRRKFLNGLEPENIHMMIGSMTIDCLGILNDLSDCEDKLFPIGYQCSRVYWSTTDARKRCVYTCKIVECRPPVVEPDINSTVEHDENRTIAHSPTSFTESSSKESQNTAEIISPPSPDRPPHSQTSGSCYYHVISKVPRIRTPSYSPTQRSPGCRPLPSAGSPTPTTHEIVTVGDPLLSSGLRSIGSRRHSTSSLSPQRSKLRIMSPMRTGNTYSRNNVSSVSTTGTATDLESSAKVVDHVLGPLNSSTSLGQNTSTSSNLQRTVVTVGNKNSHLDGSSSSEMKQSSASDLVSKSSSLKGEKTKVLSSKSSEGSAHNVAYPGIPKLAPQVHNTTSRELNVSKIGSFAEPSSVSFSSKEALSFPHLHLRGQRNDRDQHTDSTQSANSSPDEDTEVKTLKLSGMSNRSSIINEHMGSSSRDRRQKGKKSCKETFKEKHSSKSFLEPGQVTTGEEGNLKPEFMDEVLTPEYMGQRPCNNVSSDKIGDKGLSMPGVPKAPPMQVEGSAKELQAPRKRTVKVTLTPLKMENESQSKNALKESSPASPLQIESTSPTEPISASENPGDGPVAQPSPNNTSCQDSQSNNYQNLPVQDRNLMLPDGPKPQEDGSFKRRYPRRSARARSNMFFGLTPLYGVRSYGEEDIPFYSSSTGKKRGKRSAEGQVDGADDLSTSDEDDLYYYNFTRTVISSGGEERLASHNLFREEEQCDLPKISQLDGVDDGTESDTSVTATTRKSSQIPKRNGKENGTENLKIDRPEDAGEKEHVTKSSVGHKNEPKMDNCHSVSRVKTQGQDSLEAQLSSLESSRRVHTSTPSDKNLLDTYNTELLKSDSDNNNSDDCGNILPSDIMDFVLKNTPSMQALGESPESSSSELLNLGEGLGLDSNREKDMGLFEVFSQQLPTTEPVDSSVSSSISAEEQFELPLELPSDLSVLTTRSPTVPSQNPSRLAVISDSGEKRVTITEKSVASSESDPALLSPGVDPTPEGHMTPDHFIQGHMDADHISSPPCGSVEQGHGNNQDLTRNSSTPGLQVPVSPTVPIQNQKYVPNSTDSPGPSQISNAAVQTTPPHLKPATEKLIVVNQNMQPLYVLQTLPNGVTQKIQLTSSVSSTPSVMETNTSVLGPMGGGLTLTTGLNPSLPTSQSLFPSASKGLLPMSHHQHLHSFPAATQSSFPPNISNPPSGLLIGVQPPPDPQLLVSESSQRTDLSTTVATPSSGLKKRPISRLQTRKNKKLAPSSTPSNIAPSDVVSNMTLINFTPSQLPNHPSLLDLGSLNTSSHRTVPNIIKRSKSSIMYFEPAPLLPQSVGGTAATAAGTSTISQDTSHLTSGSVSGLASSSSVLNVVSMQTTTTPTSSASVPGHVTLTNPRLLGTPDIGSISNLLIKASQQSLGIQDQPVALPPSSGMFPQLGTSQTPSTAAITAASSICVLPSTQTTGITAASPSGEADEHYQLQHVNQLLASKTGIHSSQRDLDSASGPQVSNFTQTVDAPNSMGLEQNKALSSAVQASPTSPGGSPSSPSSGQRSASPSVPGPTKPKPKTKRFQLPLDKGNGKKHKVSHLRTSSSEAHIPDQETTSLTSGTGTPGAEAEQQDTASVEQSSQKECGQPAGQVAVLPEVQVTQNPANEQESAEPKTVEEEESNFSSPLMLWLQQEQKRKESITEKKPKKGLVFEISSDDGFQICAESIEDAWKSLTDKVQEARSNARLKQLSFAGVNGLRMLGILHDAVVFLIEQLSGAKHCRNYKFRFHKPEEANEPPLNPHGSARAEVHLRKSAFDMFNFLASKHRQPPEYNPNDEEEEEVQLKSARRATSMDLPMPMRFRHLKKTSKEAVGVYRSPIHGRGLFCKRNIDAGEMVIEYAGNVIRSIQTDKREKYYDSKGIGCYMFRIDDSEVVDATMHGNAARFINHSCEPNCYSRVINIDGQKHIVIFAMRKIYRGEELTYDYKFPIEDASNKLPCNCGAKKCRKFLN

Potency, active:
COc1ccc(-c2onc3ccc(C(C)=O)cc23)cc1 10 µM
COc1ccc(S(=O)(=O)/N=C2\C=C(NS(=O)(=O)c3ccccc3)C(=O)c3ccccc32)cc1 50.3 µM
CCOC(=O)/C(N=Nc1cc(C(=O)O)cc(C(=O)O)c1)=C(\O)CCl 6.33 µM
O=C1NN(c2ccccc2)C(=O)/C1=C/c1ccc(-c2cccc(C(=O)O)c2)o1 100 µM
COc1cc(/C=C2/C(=O)NN(c3ccc(F)cc3)C2=O)cc([N+](=O)[O-])c1O 71.1 µM
